Our source for the inhibition values is ChEMBL document CHEMBL1961873, “Compounds: GSK PKIS; Assays: Nanosyn kinase panel” (2012).

Test [1] deals with Epidermal growth factor receptor (Homo sapiens), P00533 [T790M]. To be noted: at 1 µM.
Test [2] concerns Epidermal growth factor receptor (Homo sapiens), P00533 [L858R,T790M]. To be noted: at 0.1 µM.
Test [3] has the same test system. The following applies: at 1 µM.
Test [4] addresses Ephrin type-A receptor 2 (Homo sapiens) (UniProt P29317). To be noted: at 0.1 µM.
For test [5] the target is unchanged. The following applies: at 1 µM.
In test [6] the target is T1, Ephrin type-A receptor 3 (Homo sapiens) (UniProt P29320).
T1 sequence (whole entry): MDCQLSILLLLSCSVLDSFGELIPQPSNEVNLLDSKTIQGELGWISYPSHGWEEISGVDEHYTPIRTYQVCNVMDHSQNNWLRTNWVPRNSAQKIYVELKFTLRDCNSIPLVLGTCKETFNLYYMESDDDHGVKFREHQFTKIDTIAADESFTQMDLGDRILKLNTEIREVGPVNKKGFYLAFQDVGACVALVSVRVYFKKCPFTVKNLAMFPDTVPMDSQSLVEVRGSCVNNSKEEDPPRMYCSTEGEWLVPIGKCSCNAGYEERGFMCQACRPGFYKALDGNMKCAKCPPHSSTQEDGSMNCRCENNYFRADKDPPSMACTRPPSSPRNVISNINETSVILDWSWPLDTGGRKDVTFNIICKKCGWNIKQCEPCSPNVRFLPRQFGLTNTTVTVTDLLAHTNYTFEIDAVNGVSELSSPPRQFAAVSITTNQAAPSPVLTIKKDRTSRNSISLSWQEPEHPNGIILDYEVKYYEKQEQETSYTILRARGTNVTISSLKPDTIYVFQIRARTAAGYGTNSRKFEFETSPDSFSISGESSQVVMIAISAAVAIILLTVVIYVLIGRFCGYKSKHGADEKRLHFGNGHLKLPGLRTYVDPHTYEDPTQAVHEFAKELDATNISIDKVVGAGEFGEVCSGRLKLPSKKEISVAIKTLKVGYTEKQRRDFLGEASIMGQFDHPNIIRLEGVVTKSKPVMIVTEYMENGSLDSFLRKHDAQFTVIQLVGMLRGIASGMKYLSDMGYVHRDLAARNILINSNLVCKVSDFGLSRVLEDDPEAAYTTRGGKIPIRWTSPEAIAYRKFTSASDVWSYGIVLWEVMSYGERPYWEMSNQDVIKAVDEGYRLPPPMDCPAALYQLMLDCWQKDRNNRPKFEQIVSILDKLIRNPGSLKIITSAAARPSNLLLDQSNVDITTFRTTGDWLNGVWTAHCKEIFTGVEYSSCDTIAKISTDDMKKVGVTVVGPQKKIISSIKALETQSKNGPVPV
To be noted: at 0.1 µM.

In test [7] the target is T1, Ephrin type-A receptor 3 (Homo sapiens). To be noted: at 1 µM.
The target of test [8] is Ephrin type-A receptor 4 (Homo sapiens) (UniProt P54764). The following applies: at 0.1 µM.
For test [9] the target is unchanged. To be noted: at 1 µM.
The target of test [10] is T2, Ephrin type-B receptor 2 (Homo sapiens) (UniProt P29323).
T2 sequence (whole entry): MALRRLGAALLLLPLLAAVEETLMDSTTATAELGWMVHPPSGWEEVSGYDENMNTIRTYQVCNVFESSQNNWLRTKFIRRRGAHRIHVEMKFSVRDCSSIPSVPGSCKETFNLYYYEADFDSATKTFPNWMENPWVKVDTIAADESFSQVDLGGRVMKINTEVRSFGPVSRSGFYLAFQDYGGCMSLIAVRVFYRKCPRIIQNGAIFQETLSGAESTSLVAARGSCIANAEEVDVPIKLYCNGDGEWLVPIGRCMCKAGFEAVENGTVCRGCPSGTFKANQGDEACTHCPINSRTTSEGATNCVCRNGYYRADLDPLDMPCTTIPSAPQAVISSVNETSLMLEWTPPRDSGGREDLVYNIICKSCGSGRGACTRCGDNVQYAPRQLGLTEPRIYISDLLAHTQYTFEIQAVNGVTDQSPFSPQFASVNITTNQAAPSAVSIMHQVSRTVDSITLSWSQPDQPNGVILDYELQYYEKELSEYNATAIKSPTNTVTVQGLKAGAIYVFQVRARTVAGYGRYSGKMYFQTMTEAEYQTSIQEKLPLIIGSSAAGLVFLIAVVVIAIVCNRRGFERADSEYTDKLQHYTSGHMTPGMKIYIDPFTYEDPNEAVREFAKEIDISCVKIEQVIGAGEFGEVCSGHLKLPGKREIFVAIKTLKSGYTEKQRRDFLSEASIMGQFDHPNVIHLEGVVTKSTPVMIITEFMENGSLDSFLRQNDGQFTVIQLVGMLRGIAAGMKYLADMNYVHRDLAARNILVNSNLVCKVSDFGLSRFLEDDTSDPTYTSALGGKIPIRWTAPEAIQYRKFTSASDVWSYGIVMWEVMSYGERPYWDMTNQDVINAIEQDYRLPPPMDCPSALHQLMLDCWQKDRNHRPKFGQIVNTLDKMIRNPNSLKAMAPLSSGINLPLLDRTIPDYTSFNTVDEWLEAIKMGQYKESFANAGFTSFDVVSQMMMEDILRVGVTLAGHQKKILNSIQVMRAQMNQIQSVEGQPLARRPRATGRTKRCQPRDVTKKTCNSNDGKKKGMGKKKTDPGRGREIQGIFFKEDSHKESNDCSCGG
To be noted: at 0.1 µM.

Test [11] has as its target T2, Ephrin type-B receptor 2 (Homo sapiens). The following applies: at 1 µM.
For test [12], the target named is T3, Ephrin type-B receptor 3 (Homo sapiens) (UniProt P54753).
T3 sequence (whole entry): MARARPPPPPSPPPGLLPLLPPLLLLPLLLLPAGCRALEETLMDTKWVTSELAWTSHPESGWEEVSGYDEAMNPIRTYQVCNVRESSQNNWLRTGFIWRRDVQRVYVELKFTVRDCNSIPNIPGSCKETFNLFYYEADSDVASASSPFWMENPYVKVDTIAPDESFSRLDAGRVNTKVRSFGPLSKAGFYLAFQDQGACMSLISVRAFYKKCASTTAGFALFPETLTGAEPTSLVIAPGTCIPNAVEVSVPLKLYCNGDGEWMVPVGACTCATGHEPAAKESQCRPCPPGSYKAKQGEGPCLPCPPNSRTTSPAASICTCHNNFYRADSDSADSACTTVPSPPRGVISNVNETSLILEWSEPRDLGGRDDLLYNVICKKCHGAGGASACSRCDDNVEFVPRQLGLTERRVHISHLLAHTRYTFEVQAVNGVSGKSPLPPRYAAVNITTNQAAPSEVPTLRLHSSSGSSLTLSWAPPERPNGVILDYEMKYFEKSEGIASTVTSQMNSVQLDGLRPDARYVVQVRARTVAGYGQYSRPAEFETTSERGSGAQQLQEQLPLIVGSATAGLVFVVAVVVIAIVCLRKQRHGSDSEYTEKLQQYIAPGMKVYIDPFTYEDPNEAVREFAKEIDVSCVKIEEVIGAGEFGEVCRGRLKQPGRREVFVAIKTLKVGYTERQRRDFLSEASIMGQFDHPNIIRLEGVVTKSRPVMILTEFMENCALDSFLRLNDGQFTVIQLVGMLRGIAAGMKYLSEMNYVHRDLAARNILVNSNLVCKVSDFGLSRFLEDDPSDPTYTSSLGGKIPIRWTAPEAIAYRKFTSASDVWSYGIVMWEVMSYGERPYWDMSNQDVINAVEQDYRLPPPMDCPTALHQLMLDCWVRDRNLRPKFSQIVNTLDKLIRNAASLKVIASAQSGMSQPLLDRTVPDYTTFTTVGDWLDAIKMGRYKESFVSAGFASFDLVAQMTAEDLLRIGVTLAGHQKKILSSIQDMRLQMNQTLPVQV
To be noted: at 0.1 µM.

The target in test [13] is T3, Ephrin type-B receptor 3 (Homo sapiens). To be noted: at 1 µM.
The target of test [14] is T4, Ephrin type-B receptor 4 (Homo sapiens) (UniProt P54760).
T4 sequence (whole entry): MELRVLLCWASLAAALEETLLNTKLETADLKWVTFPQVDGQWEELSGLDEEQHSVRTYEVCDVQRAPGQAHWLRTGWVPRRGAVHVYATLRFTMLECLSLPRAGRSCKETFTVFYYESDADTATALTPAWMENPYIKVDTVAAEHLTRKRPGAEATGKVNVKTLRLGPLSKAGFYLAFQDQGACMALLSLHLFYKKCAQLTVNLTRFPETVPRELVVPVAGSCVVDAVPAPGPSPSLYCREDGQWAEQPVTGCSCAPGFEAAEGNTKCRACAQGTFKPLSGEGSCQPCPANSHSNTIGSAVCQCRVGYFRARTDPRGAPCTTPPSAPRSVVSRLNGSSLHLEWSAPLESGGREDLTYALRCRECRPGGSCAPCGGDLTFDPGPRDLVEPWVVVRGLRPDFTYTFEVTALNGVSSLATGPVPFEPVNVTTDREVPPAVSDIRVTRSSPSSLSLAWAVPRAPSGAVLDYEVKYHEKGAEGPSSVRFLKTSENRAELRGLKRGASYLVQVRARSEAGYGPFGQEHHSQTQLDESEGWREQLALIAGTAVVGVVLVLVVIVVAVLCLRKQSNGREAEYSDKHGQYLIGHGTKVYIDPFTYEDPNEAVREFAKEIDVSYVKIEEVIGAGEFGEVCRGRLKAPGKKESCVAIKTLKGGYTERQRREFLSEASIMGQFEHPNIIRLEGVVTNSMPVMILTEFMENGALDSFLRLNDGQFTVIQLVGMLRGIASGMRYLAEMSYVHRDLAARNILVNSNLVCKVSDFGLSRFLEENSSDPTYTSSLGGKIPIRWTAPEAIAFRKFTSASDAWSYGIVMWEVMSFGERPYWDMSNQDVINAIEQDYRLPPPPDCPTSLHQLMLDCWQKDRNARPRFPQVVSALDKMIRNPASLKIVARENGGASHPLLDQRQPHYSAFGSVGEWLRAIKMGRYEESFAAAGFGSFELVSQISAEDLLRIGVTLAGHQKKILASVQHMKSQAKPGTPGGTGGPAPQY
The following applies: at 0.1 µM.

Test [15] deals with T4, Ephrin type-B receptor 4 (Homo sapiens). To be noted: at 1 µM.
The target in test [16] is Receptor tyrosine-protein kinase erbB-2 (Homo sapiens) (UniProt P04626). To be noted: at 0.1 µM.
Test [17] has the same target. To be noted: at 1 µM.
The target of test [18] is Receptor tyrosine-protein kinase erbB-4 (Homo sapiens) (UniProt Q15303). The following applies: at 0.1 µM.
The target is the same in test [19]. To be noted: at 1 µM.
Test [20] addresses Tyrosine-protein kinase Fer (Homo sapiens) (UniProt P16591). To be noted: at 0.1 µM.

Sequence of Epidermal growth factor receptor (Homo sapiens), P00533 [L858R,T790M] (P00533 whole entry T790M/L858R, looked up): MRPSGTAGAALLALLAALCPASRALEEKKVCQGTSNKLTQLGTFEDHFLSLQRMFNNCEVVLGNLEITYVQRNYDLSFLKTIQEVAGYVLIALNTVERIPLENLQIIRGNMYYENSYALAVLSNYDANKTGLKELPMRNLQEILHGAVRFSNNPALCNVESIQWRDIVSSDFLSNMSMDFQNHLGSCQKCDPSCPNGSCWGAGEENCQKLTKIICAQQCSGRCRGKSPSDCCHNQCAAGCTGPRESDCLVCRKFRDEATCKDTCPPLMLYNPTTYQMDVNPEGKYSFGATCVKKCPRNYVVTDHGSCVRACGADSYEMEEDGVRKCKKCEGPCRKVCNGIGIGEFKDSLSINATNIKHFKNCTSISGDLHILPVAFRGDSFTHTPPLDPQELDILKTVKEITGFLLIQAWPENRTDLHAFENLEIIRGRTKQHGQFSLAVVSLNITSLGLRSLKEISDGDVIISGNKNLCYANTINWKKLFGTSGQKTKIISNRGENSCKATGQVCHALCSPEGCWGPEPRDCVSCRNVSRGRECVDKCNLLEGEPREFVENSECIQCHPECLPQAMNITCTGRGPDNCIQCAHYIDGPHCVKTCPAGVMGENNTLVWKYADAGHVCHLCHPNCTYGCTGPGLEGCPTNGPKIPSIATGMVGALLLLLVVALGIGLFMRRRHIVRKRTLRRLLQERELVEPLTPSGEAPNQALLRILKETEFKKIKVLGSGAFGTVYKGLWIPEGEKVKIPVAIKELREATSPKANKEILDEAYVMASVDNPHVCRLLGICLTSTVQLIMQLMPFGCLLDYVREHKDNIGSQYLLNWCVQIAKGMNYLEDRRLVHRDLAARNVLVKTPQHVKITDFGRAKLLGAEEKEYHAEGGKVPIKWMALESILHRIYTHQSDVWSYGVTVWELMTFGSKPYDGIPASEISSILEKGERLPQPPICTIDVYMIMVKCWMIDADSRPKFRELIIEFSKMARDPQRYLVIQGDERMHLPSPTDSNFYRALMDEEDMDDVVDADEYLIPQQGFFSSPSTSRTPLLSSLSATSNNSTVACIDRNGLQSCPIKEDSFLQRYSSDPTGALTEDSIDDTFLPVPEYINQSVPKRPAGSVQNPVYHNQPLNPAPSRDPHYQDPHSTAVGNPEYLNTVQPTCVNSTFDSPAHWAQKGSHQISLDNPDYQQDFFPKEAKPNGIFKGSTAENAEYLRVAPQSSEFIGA
Sequence of Ephrin type-A receptor 4 (Homo sapiens) (P54764 whole entry): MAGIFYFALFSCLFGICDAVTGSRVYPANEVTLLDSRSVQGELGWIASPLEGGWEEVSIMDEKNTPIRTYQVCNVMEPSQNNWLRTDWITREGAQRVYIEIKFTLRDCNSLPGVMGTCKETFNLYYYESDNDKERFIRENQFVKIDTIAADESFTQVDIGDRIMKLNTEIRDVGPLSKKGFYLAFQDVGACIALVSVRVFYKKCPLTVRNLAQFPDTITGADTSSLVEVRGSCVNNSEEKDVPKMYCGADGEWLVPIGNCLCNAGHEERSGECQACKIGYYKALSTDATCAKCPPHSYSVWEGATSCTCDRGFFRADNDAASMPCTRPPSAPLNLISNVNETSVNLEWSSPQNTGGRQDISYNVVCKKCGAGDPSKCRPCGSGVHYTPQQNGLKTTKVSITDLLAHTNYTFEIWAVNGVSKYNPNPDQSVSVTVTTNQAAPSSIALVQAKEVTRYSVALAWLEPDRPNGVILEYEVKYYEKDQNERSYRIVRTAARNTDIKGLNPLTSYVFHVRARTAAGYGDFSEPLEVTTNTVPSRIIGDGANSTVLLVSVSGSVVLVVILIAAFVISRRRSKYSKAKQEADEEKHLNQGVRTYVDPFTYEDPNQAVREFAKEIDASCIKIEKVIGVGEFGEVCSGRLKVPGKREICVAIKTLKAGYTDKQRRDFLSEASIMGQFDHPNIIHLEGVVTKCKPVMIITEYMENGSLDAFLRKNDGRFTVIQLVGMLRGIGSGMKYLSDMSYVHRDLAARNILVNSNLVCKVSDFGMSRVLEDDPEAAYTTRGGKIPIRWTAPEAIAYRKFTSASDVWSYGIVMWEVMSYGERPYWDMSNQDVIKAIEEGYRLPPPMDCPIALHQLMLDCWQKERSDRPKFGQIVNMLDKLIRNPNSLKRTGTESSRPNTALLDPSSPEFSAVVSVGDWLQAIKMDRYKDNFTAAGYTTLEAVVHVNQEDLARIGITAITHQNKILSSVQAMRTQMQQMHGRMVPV
Sequence of Receptor tyrosine-protein kinase erbB-2 (Homo sapiens) (P04626 whole entry): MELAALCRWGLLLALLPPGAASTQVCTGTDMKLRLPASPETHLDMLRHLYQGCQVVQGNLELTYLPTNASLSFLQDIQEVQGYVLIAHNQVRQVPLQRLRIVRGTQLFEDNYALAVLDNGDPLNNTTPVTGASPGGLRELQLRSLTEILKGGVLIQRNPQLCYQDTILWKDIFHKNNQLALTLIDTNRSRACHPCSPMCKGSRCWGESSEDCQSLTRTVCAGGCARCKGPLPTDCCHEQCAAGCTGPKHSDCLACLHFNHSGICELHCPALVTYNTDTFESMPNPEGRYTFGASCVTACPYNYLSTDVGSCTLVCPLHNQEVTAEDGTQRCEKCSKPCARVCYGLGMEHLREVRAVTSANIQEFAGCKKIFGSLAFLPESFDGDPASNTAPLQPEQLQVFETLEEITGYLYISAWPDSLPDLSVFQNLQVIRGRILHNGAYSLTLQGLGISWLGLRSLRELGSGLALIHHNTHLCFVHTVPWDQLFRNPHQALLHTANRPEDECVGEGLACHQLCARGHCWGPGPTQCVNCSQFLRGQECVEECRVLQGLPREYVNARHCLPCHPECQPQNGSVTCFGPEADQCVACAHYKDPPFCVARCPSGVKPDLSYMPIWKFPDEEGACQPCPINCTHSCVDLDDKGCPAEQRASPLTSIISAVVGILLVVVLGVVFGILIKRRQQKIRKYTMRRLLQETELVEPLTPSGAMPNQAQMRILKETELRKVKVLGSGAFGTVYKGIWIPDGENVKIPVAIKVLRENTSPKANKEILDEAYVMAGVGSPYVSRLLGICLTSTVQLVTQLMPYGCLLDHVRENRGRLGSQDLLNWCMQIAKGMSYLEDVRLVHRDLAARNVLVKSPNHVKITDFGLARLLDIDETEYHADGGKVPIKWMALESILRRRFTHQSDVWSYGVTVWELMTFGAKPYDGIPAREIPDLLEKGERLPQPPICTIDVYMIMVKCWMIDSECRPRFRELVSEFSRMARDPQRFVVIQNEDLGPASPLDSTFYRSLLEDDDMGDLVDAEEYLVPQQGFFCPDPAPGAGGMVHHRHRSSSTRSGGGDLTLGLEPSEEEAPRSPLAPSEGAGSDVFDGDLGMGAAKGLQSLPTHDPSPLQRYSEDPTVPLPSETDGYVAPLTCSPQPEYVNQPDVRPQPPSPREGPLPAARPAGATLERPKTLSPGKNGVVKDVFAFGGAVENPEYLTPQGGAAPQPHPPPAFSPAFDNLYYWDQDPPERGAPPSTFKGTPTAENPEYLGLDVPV
Sequence of Ephrin type-A receptor 2 (Homo sapiens) (P29317 whole entry): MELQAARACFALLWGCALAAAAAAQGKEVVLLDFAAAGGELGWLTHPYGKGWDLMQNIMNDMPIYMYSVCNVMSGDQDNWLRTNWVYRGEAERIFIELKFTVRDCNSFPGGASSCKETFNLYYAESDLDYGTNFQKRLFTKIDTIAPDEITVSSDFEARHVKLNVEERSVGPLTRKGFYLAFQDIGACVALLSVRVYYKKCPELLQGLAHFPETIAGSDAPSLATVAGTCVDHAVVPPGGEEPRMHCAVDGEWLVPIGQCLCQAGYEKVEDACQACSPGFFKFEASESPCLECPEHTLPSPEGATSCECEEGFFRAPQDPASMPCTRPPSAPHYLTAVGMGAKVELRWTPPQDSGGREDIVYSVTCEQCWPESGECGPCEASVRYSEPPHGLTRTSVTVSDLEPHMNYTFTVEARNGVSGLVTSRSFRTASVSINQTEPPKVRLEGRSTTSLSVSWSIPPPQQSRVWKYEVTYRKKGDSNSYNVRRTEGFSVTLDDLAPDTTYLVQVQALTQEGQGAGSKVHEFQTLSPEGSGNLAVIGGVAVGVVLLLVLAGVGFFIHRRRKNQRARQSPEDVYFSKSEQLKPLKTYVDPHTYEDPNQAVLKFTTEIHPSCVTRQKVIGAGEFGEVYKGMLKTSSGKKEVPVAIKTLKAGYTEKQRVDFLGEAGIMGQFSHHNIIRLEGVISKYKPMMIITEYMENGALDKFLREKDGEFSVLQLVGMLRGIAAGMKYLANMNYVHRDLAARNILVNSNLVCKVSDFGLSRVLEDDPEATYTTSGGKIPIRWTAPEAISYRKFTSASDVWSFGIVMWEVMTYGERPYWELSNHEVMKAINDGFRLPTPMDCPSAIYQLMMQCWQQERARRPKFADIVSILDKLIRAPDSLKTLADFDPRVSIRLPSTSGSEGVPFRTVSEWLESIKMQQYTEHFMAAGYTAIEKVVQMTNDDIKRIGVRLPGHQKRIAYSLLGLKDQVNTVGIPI

With `CCCN1CCC(c2ccc(Nc3nc(Nc4cc(F)ccc4C(N)=O)c4cc[nH]c4n3)c(OC)c2)CC1`, the inhibition (usually the change of the read-out against control, counted positive when it falls) in test [1] is 81.7%; in test [2], 53.7%; in test [3], 89.1%; in test [4] it was 1.29%; in [5] it was -0.82%; in test [6] it was 3.91%. Further, the inhibition was 4.22% in test [7]; 6.74% in test [8]; 12.9% in test [9]; 6.06% in [10]; 8.57% in test [11]; 7.06% in [12]. Besides, the inhibition in test [13] is 2.33%; in [14], 3.08%; in [15] it was 2.91%; in [16], 5.68%; in test [17], 12.9%; in [18] it was 34.8%. Moreover, the inhibition in test [19] came out at 76.3%; in test [20] it was 77%.
As for `c1ccc(COc2ccc(Nc3ncnc4ccc(-c5ccco5)cc34)cc2)cc1`, the inhibition was 5% in test [1]; -0.19% in test [2]; -1.64% in test [3]; 0.9% in test [4]; -0.47% in test [5]; -0.08% in test [6]. The inhibition in test [7] was determined as 0.71%; in test [8], 0.05%; in test [9], 2.86%; in test [11] it was 1.06%; in test [12] it was 0.82%; in test [13] it was 3.5%. The inhibition in [14] is -0.6%; in test [15], 1.67%; in test [16], -0.16%; in test [17], 20%; in test [18] it was 20.1%; in test [19] it was 79.3%. Moreover, in test [20], the inhibition came to 1.72%.
Turning to `CCN1CCC(CC(=O)Nc2n[nH]c3nnc(-c4cccc(F)c4F)cc23)CC1`, the inhibition in test [1] was 3.4%; in [2] it was 1.92%; in test [3], 1.26%; in [4] it was 0.75%; in test [5] it was 1.02%; in test [6], 3.31%. The inhibition in test [7] is 2.84%; in test [8], 5.3%; in test [9], 7.67%; in test [10], -4.82%; in test [11], 3.83%; in test [12] it was 2.04%. In addition, the inhibition in test [13] is 5.11%; in [14] it was -0.34%; in test [15] it was 1.27%; in test [16], 2.4%; in [17], 3.76%; in test [18], 3.77%. Besides, the results for the inhibition in test [19] and in test [20] were 10.1% and -0.6%, respectively.
